# Compounds without any hit were thinned out: in the full panel of roughly 79,000, 15% have a hit. Unmarked numbers belong to inactive results. Calls of active or inactive are those of the source. Cut-off read from the data, not from the text of the source: active = growth inhibition above about 70%; inactive = the rest.
# Columns and labels:
# [1] = NCI Yeast Anticancer Drug Screen. Data for the rad52 strain (AID 147);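 note: 0% = growth of vehicle-treated control cultures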; details: S. cerevisiae rad52 mutant growth inhibition, stronger effect = higher value
# Outline: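 Genetically altered yeast (DNA damage repair defect) treated with compound; inhibition calculated relative to vehicle.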
# [2] = NCI Yeast Anticancer Drug Screen. Data for the wt1 strain (AID 149);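 note: 0% = growth of vehicle-treated wt1 cultures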; details: S. cerevisiae wt1 strain (SPY 50644) growth inhibition, stronger effect = higher value
# Outline: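 Yeast wt1 strain exposed to compounds; growth inhibition measured relative to vehicle-treated controls.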
# [3] = NCI Yeast Anticancer Drug Screen. Data for the rad50EPP+ strain (AID 151);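 note: 0% = growth of vehicle-treated control cultures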; details: S. cerevisiae rad50 mutant strain, stronger effect = higher value
# Outline: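 Strain rad50EPP+; compound exposure; % growth inhibition vs vehicle.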
# [4] = NCI Yeast Anticancer Drug Screen. Data for the mgt1 strain (AID 153); details: S. cerevisiae mgt1 mutant growth inhibition, stronger effect = higher value
# Outline: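 Read-out: yeast growth inhibition vs vehicle control. Strain mgt1, drawn from a panel altered in DNA damage repair or cell cycle control.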
# [5] = NCI Yeast Anticancer Drug Screen. Data for the rad50 strain (AID 155);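 note: 0% = growth of vehicle-only cultures of the same strain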; details: S. cerevisiae rad50 strain growth inhibition, stronger effect = higher value
# Outline: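 Yeast carrying a defined DNA repair defect were exposed to test compounds, and growth was compared with vehicle-treated controls to give percent inhibition.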
# [6] = NCI Yeast Anticancer Drug Screen. Data for the mec2-1 strain (AID 157); details: S. cerevisiae mec2-1 strain, stronger effect = higher value
# Outline: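 Cells of the genetically defined mec2-1 yeast strain are incubated with test compound. Inhibition of growth is calculated against vehicle-treated controls.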
# [7] = NCI Yeast Anticancer Drug Screen. Data for the rad14 strain (AID 159);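 note: 0% = growth of vehicle-treated control cultures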; details: S. cerevisiae rad14 strain growth inhibition, stronger effect = higher value
# Outline: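 Yeast cells carrying a defined DNA-repair defect were exposed to compounds, and growth inhibition was calculated relative to vehicle-treated control cultures.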
# [8] = NCI Yeast Anticancer Drug Screen. Data for the CLN2oe strain (AID 163);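 note: 0% = growth of vehicle-only control cultures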; details: S. cerevisiae CLN2oe strain, stronger effect = higher value
# Outline: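 Strain altered in cell-cycle control, incubated with compound; growth compared to solvent-treated controls.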
# [9] = NCI Yeast Anticancer Drug Screen. Data for the bub3 strain (AID 167); details: S. cerevisiae bub3 mutant strain, stronger effect = higher value
# Outline: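 Compounds were applied to a genetically altered yeast strain carrying a cell-cycle control defect. Growth inhibition was scored against vehicle-treated controls.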
# [10] = NCI Yeast Anticancer Drug Screen. Data for the wt2 strain (AID 169);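 note: 0% = growth of vehicle-treated yeast cultures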; details: S. cerevisiae wt2 strain growth inhibition, stronger effect = higher value
# Outline: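 Steps: yeast strain treated with compound; growth recorded; inhibition calculated relative to cultures given vehicle alone.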
# [11] = NCI Yeast Anticancer Drug Screen. Data for the mlh1 strain (AID 171);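 note: 0% = growth of vehicle-treated control cultures of the same strain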; details: S. cerevisiae mlh1 strain growth inhibition, stronger effect = higher value
# Outline: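 Yeast screen: mutant strain plus compound, growth scored against vehicle control wells.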
# [12] = NCI Yeast Anticancer Drug Screen. Data for the sgs1 strain (AID 173);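 note: 0% = growth of vehicle-only control cultures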; details: S. cerevisiae sgs1 mutant, stronger effect = higher value
# Outline: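 Inhibition of yeast growth served as the measure. The mutant strain was treated with each compound, and growth was normalised to cultures receiving vehicle alone.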
# [13] = NCI Yeast Anticancer Drug Screen. Data for the mlh1 rad18 strain (AID 175); details: S. cerevisiae mlh1 rad18 strain growth inhibition, stronger effect = higher value
# Outline: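 Compound-treated yeast growth, normalised to vehicle controls. Strain bears defined DNA repair mutations.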
# [14] = NCI Yeast Anticancer Drug Screen. Data for the rad18 strain (AID 177); details: S. cerevisiae rad18 mutant growth inhibition, stronger effect = higher value
# Outline: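 Inhibition values reflect reduced yeast growth compared with vehicle-treated controls, using a strain engineered with a DNA damage repair defect.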
# [15] = NCI Yeast Anticancer Drug Screen. Data for the cln2 rad14 strain (AID 165);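 note: 0% = growth equal to vehicle treated cultures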; details: S. cerevisiae cln2 rad14 strain, stronger effect = higher value
# Outline: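 The screen exposed genetically defined yeast (cln2 rad14) to test compounds and scored growth inhibition relative to vehicle-treated controls.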
# [16] = at 5.0 µM (retest, dose inferred, filed as 0.5)
# [17] = at 50.0 µM (retest, dose inferred, filed as 5.0)
compound,measurement,setting,value
O=C(/C=C/c1cccc(Br)c1)c1cccs1,growth inhibition,[1]; at 1.2 µM,-32%
same,growth inhibition,[1]; at 3.7 µM,-12%
same,growth inhibition,[1]; at 11.0 µM,74% (active)
same,growth inhibition,[1]; at 33.0 µM,97% (active)
same,growth inhibition,[1]; at 100.0 µM,94% (active)
same,growth inhibition,[2]; at 1.2 µM,-15%
same,growth inhibition,[2]; at 3.7 µM,-5%
same,growth inhibition,[2]; at 11.0 µM,61%
same,growth inhibition,[2]; at 33.0 µM,98% (active)
same,growth inhibition,[2]; at 100.0 µM,95% (active)
same,growth inhibition,[3]; at 1.2 µM,-9%
same,growth inhibition,[3]; at 3.7 µM,-5%
same,growth inhibition,[3]; at 11.0 µM,29%
same,growth inhibition,[3]; at 33.0 µM,82% (active)
same,growth inhibition,[3]; at 100.0 µM,85% (active)
same,growth inhibition,[4]; at 1.2 µM,-1%
same,growth inhibition,[4]; at 3.7 µM,13%
same,growth inhibition,[4]; at 11.0 µM,85% (active)
same,growth inhibition,[4]; at 33.0 µM,97% (active)
same,growth inhibition,[4]; at 100.0 µM,92% (active)
same,growth inhibition,[5]; at 1.2 µM,6%
same,growth inhibition,[5]; at 3.7 µM,10%
same,growth inhibition,[5]; [16],8%
same,growth inhibition,[5]; at 11.0 µM,83% (active)
same,growth inhibition,[5]; at 33.0 µM,97% (active)
same,growth inhibition,[5]; [17],96% (active)
same,growth inhibition,[5]; at 50.0 µM,88.2% (active)
same,growth inhibition,[5]; at 100.0 µM,91% (active)
same,growth inhibition,[6]; at 1.2 µM,-16%
same,growth inhibition,[6]; at 3.7 µM,4%
same,growth inhibition,[6]; [16],-9%
same,growth inhibition,[6]; at 11.0 µM,75% (active)
same,growth inhibition,[6]; at 33.0 µM,99% (active)
same,growth inhibition,[6]; [17],98% (active)
same,growth inhibition,[6]; at 50.0 µM,91.5% (active)
same,growth inhibition,[6]; at 100.0 µM,96% (active)
same,growth inhibition,[7]; at 1.2 µM,-2%
same,growth inhibition,[7]; at 3.7 µM,5%
same,growth inhibition,[7]; at 11.0 µM,81% (active)
same,growth inhibition,[7]; at 33.0 µM,96% (active)
same,growth inhibition,[7]; at 100.0 µM,92% (active)
same,growth inhibition,[8]; at 1.2 µM,9%
same,growth inhibition,[8]; at 3.7 µM,10%
same,growth inhibition,[8]; at 11.0 µM,84% (active)
same,growth inhibition,[8]; at 33.0 µM,98% (active)
same,growth inhibition,[8]; at 100.0 µM,96% (active)
same,growth inhibition,[9]; at 1.2 µM,30%
same,growth inhibition,[9]; at 3.7 µM,45%
same,growth inhibition,[9]; [16],36%
same,growth inhibition,[9]; at 11.0 µM,94% (active)
same,growth inhibition,[9]; at 33.0 µM,98% (active)
same,growth inhibition,[9]; [17],98% (active)
same,growth inhibition,[9]; at 50.0 µM,90.8% (active)
same,growth inhibition,[9]; at 100.0 µM,96% (active)
same,growth inhibition,[10]; at 1.2 µM,-24%
same,growth inhibition,[10]; at 3.7 µM,-16%
same,growth inhibition,[10]; at 11.0 µM,67%
same,growth inhibition,[10]; at 33.0 µM,98% (active)
same,growth inhibition,[10]; at 100.0 µM,95% (active)
same,growth inhibition,[11]; at 1.2 µM,9%
same,growth inhibition,[11]; at 3.7 µM,25%
same,growth inhibition,[11]; at 11.0 µM,89% (active)
same,growth inhibition,[11]; at 33.0 µM,97% (active)
same,growth inhibition,[11]; at 100.0 µM,95% (active)
same,growth inhibition,[12]; at 1.2 µM,-17%
same,growth inhibition,[12]; at 3.7 µM,0%
same,growth inhibition,[12]; at 11.0 µM,78% (active)
same,growth inhibition,[12]; at 33.0 µM,98% (active)
same,growth inhibition,[12]; at 100.0 µM,94% (active)
same,growth inhibition,[13]; [16],21%
same,growth inhibition,[13]; [17],95% (active)
same,growth inhibition,[13]; at 50.0 µM,87.9% (active)
same,growth inhibition,[14]; at 1.2 µM,4%
same,growth inhibition,[14]; at 3.7 µM,26%
same,growth inhibition,[14]; at 11.0 µM,91% (active)
same,growth inhibition,[14]; at 33.0 µM,97% (active)
same,growth inhibition,[14]; at 100.0 µM,93% (active)
C[Si](C)(C)CNC(=O)OCc1ccccc1,growth inhibition,[1]; at 1.2 µM,-1%
same,growth inhibition,[1]; at 3.7 µM,-4%
same,growth inhibition,[1]; at 11.0 µM,6%
same,growth inhibition,[1]; at 33.0 µM,2%
same,growth inhibition,[1]; at 100.0 µM,16%
same,growth inhibition,[2]; at 1.2 µM,2%
same,growth inhibition,[2]; at 3.7 µM,-2%
same,growth inhibition,[2]; at 11.0 µM,-3%
same,growth inhibition,[2]; at 33.0 µM,-4%
same,growth inhibition,[2]; at 100.0 µM,-3%
same,growth inhibition,[3]; at 1.2 µM,1%
same,growth inhibition,[3]; at 3.7 µM,-1%
same,growth inhibition,[3]; at 11.0 µM,10%
same,growth inhibition,[3]; at 33.0 µM,21%
same,growth inhibition,[3]; at 100.0 µM,41%
same,growth inhibition,[4]; at 1.2 µM,7%
same,growth inhibition,[4]; at 3.7 µM,5%
same,growth inhibition,[4]; at 11.0 µM,-5%
same,growth inhibition,[4]; at 33.0 µM,-4%
same,growth inhibition,[4]; at 100.0 µM,12%
same,growth inhibition,[5]; at 1.2 µM,1%
same,growth inhibition,[5]; at 3.7 µM,-10%
same,growth inhibition,[5]; [16],-1%
same,growth inhibition,[5]; at 11.0 µM,1%
same,growth inhibition,[5]; at 33.0 µM,19%
same,growth inhibition,[5]; [17],-8%
same,growth inhibition,[5]; at 50.0 µM,37.1%
same,growth inhibition,[5]; at 100.0 µM,56%
same,growth inhibition,[6]; at 1.2 µM,-2%
same,growth inhibition,[6]; at 3.7 µM,-3%
same,growth inhibition,[6]; [16],-1%
same,growth inhibition,[6]; at 11.0 µM,1%
same,growth inhibition,[6]; at 33.0 µM,1%
same,growth inhibition,[6]; [17],32%
same,growth inhibition,[6]; at 50.0 µM,21.9%
same,growth inhibition,[6]; at 100.0 µM,11%
same,growth inhibition,[7]; at 1.2 µM,-1%
same,growth inhibition,[7]; at 3.7 µM,-1%
same,growth inhibition,[7]; at 11.0 µM,0%
same,growth inhibition,[7]; at 33.0 µM,0%
same,growth inhibition,[7]; at 100.0 µM,6%
same,growth inhibition,[8]; at 1.2 µM,-3%
same,growth inhibition,[8]; at 3.7 µM,-3%
same,growth inhibition,[8]; at 11.0 µM,7%
same,growth inhibition,[8]; at 33.0 µM,4%
same,growth inhibition,[8]; at 100.0 µM,5%
same,growth inhibition,[15]; [16],14%
same,growth inhibition,[15]; [17],20%
same,growth inhibition,[15]; at 50.0 µM,-22.8%
same,growth inhibition,[9]; at 1.2 µM,4%
same,growth inhibition,[9]; at 3.7 µM,15%
same,growth inhibition,[9]; [16],6%
same,growth inhibition,[9]; at 11.0 µM,35%
same,growth inhibition,[9]; at 33.0 µM,83% (active)
same,growth inhibition,[9]; [17],93% (active)
same,growth inhibition,[9]; at 50.0 µM,93.5% (active)
same,growth inhibition,[9]; at 100.0 µM,94% (active)
same,growth inhibition,[11]; at 1.2 µM,3%
same,growth inhibition,[11]; at 3.7 µM,-7%
same,growth inhibition,[11]; at 11.0 µM,4%
same,growth inhibition,[11]; at 33.0 µM,18%
same,growth inhibition,[11]; at 100.0 µM,38%
same,growth inhibition,[12]; at 1.2 µM,1%
same,growth inhibition,[12]; at 3.7 µM,-1%
same,growth inhibition,[12]; at 11.0 µM,1%
same,growth inhibition,[12]; at 33.0 µM,1%
same,growth inhibition,[12]; at 100.0 µM,4%
same,growth inhibition,[13]; [16],-14%
same,growth inhibition,[13]; [17],-1%
same,growth inhibition,[13]; at 50.0 µM,7.5%
same,growth inhibition,[14]; at 1.2 µM,-3%
same,growth inhibition,[14]; at 3.7 µM,-2%
same,growth inhibition,[14]; at 11.0 µM,8%
same,growth inhibition,[14]; at 33.0 µM,17%
same,growth inhibition,[14]; at 100.0 µM,49%
